AID504770: E. coli YBA685 growth inhibition, screen for V. cholerae RctB inhibitors; E. coli YBA685 rctB-dependent plasmid, OD600 growth, 3 h; active compounds read low; z-score (no concentration beside the values); hit rate 0.27% among 130,000; in the data active means z-score below about -2, passing the limit was not always enough
Polio RdRp inh: inhibitors of poliovirus RNA polymerase binding and polymerization | P03300 | poliovirus polymerase elongation, fluorescence polarization; active compounds read low | % elongation, % (compound at 16.7 µg/mL) | hit rate 0.66% among 150,000; in the data active means % elongation below about 90%
Mtb MenB inh: inhibitors of Mycobacterium tuberculosis MenB enzyme. inhibition, % (no concentration beside the values). hit rate 0.43% among 100,000. MenB enzyme assay, absorbance read-out. AID 540299; in the data active means inhibition above about 21%, passing the limit was not always enough
MbtI inh: MbtI salicylate synthase inhibition. P9WFX0. purified MbtI enzyme, fluorescence intensity read-out. inhibition, % (test concentration not listed). hit rate 0.89% among 100,000; in the data active means inhibition mostly above about 56%, no sharp cut-off; inactive means mostly below about 77%
Target sequence (P9WFX0 whole entry, looked up): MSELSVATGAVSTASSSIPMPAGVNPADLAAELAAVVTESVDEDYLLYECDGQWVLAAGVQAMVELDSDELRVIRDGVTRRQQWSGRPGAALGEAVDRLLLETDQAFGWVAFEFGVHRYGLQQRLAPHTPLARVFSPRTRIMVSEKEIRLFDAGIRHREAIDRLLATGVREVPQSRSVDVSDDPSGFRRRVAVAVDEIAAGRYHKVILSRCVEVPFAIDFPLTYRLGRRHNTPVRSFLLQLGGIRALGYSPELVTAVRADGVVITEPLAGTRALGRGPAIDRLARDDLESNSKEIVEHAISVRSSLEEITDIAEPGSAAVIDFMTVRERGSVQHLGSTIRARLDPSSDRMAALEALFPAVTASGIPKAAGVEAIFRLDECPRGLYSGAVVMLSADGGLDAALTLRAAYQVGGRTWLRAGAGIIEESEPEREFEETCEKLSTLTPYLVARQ
* = called active by the depositor; . = no result given; ! = not active in a repeat. Hits are enriched below; roughly 1.5% of the tested compounds scored in any of these assays.

SMILES	AID504770	Polio RdRp inh	Mtb MenB inh	MbtI inh
O=C(NCCSc1nnnn1-c1ccccc1)c1ccccc1	0.25	103.0	-13.3	-4.5
CCOc1ccccc1C(=O)Nc1c(NC)c2ccccc2oc1=O	.	108.0	.	.
Cc1cccc(C)c1OCc1nc2c3cnn(-c4ccccc4F)c3ncn2n1	.	75.0*	.	.
O=c1[nH]c(=S)[nH]c(C(F)(F)F)c1Cc1ccc(Cl)c(Cl)c1	0.1	103.0	0.8	-9.2
O=C(CSc1nc2ccccc2nc1Cc1ccccc1)N1CCN(c2ccccc2)CC1	.	105.0	.	.
CCc1ccc(C(=S)N2CCOCC2)cc1	-0.55	100.0	0.0	26.5
CCc1ccc(NC(=O)Cn2c(=O)n(CCCC(=O)NCc3ccccc3OC)c(=O)c3ccccc32)cc1	.	102.0	.	.
CC1Cc2ccccc2N1C(=O)/C=C/c1cccc(F)c1 (stereo not given)	0.1	98.0	-4.9	13.8
COc1cccc(N2C(=O)CC(Sc3nnc(C)s3)C2=O)c1 (stereo not given)	-0.75	101.0	8.6	100.2*
Cc1ccccc1NC(=O)c1sc2nc3c(cc2c1N)CN(Cc1ccccc1)CC3	.	107.0	.	.
NNC(=O)Cc1nn2c(C3CCCCC3)nnc2s1	2.25	99.0	-19.6	70.2*
Cn1ccnc1P(=S)(c1nccn1C)N1CCOCC1	-0.2	80.0*	-1.2	87.4*
O=C(COC(=O)c1nc(Cl)ccc1Cl)c1ccc2[nH]c(=O)[nH]c2c1	0.2	38.0*	-8.4	-6.0
Nn1c(CCC2CCCCC2)n[nH]c1=S	-0.15	81.0*	-63.0	85.9*
O=C1/C(=C\c2ccc(Br)o2)CC/C1=C/c1ccc(Br)o1	0.55	43.0*	-37.5	41.8
COc1ccc(CNC(=O)Nc2cn(CC(C)C)c(=O)c3ccccc23)cc1	.	60.0*	.	.
O=C(CC12CC3CC(CC(C3)C1)C2)NCC(=O)N1CCCC1	-1.2	86.0*	-15.9	-14.4
Cc1[nH]c(=S)[nH]c1Cc1ccccc1	-0.8	.	-14.4	96.5*
Cc1sc2nc(-c3ccccc3O)[nH]c(=O)c2c1C	-0.55	75.0*	-10.9	.
O=C(CC1(c2ccc(Cl)cc2)C(=O)c2ccccc2C1=O)N1CCOCC1	-0.95	104.0	-35.4	-8.2
Cc1cccc(N(C)S(=O)(=O)c2cccc3nsnc23)c1	.	.	.	-1.0
Oc1ccccc1C1OCC(C2CC=CCC2)CO1 (stereo not given)	1.6	104.0	36.4*	-8.2
Cc1ccc2oc(=O)n(CC(=O)C(C)(C)C)c2c1	-2.1*	.	.	.
Cc1occc1C(=O)NN	0.35	102.0	-5.0	-7.8
COc1cccc(NC(=O)Cc2ccc(NC(=O)N3CCCCc4ccccc43)cc2)c1	.	104.0	.	.
SMILES	AID504770	Polio RdRp inh	Mtb MenB inh	MbtI inh
O=C(O)C1CSC(c2cccnc2)=N1 (stereo not given)	1.5	.	.	1.6
O=C(CC12CC3CC(CC(C3)C1)C2)NCC(=O)N1CCN(Cc2ccccc2)CC1	0.15	104.0	-23.8	-10.5
O=C(Nc1ccc2[nH]c(=O)[nH]c2c1)NC1CCCCC1	0.1	90.0*	20.5	3.2
Brc1csc(CNCCc2ccco2)c1	-0.3	86.0*	7.7	9.4
COc1cccc(N2C(=O)CC(Sc3ccccc3N)C2=O)c1 (stereo not given)	1.45	.	.	.
O=C(CCN1c2ccccc2Sc2ccccc21)NC1=NCCS1	0.1	85.0*	-8.6	-19.2
CC(C)c1ccc(-n2c(=O)[nH]c3ccccc3c2=O)cc1	-0.1	73.0*	-24.6	46.1
CCOc1ccc(NC(=O)Cn2c(=O)nc(-c3ccccc3)c3ccccc32)cc1	.	108.0	.	.
CC1Cc2ccccc2N1C(=O)c1ccc(Cl)cc1 (stereo not given)	-1	103.0	-26.7	-8.5
O=C1C2CCCC1C(c1ccccc1)NC2c1ccccc1 (stereo not given)	-0.6	.	.	-8.2
Brc1ccc(NCc2ccco2)cc1	0.2	102.0	1.2	-21.6
Cc1ccc2oc(=O)n(CC(=O)c3ccc(F)cc3)c2c1	0.25	.	.	.
CC(C)NS(=O)(=O)c1ccc2nc(NC(=O)c3cccnc3)sc2c1	-0.55	100.0	-7.7	0.6
S=c1[nH]nc(-c2ccncc2)o1	-0.45	.	.	96.7*
O=c1cc(CSc2ncccn2)c2cc3c(cc2o1)CCC3	-0.15	100.0	0.9	12.9
Cc1ccccc1Nc1cc(C)c(C#N)c2nc3ccccc3n12	1.05	96.0	-30.9	.
O=C(CCc1nc(-c2ccccc2)no1)NC1CCCC1	-0.2	101.0	-24.2	-2.4
Cc1[nH]c2ccccc2c1C(c1ccccn1)N1CCN(CCO)CC1 (stereo not given)	0	103.0	.	18.2
Clc1ncnc2sc3c(c12)CCC3	-0.45	97.0	0.7	88.9*
Cc1ccc(S(=O)(=O)N(CCc2ccccc2)CC(=O)Nc2ccc(Br)cc2)cc1	.	102.0	.	.
Cc1ccc(C(=O)NC2(O)C(=O)c3ccccc3C2=O)cn1	-0.6	.	.	.
C=C1C(C(=O)Nc2ccccc2N2CCOCC2)C1C(=O)Nc1ccccc1N1CCOCC1 (stereo not given)	0.25	103.0	-25.8	-11.1
O=c1[nH]c(=S)n(CCc2ccccc2)c2c1CN(CCc1ccccc1)CN2	-0.25	103.0	6.7	-0.3
CN(C)CCOC(=O)COc1ccc(Cl)cc1	-0.3	99.0	68.2*!	-10.9
COc1ccc(NC(=S)NN)cc1Cl	1.1	93.0	-16.5	92.3*
SMILES	AID504770	Polio RdRp inh	Mtb MenB inh	MbtI inh
COC(=O)N/N=C1/C(=O)c2cccc3cccc1c23	0.4	99.0	-9.0	-0.8
Cc1ccc2nc(N=C(N)N)nc(C)c2c1	0.65	101.0	7.6	26.4
CC(=O)Nc1scc(C)c1-c1nc2ccccc2s1	-0.85	.	.	.
O=C(Cn1c(CCCO)nc2ccccc21)N1CCc2ccccc21	-0.2	99.0	-5.4	96.3*
Cc1nc(C(=O)NC2(O)C(=O)c3ccccc3C2=O)cs1	-0.6	.	.	.
CNc1nc(-c2ccccc2)[n+](-c2ccccc2)s1	-0.45	102.0	.	100.1*
CCN(CC)N=Nc1ccc(NC(C)=O)cc1	-2.85	106.0	9.7	90.1*
N#CCOC(=O)c1ccc(-c2cc(=O)c3ccccc3o2)cc1	-0.2	.	.	.
O=C(NCc1ccco1)C(c1ccccc1)N(Cc1ccco1)C(=O)Cn1nnc2ccccc21 (stereo not given)	-0.5	102.0	34.4*	1.4
O=C(CS(=O)(=O)Cc1ccccc1)Nc1ccc2c(c1)OCO2	-0.95	103.0	-15.6	6.8
CCNc1nc(Cl)nc(NCC)n1	-0.1	101.0	.	-3.4
COC(=O)c1sc(NC(=O)c2ccccc2)c(C(=O)OC)c1C	-0.85	68.0*	-28.4	.
O=C1NC(=O)/C(=C\c2ccccc2C(F)(F)F)S1	-0.4	103.0	-19.9	100.2*
CC1COc2c(N3CCN(C)CC3)c(F)cc3c(=O)c(C(=O)OCc4ccccn4)cn1c23 (stereo not given)	-4.55*	100.0	-17.7	62.9
CC(C(=O)Nc1cccc(F)c1)C1Sc2ccccc2NC1=O (stereo not given)	-0.5	103.0	-22.6	-13.3
Cc1cc2oc(=O)cc(CSc3ncccn3)c2cc1Cl	-3.1*	105.0	-21.0	62.6
CCOc1ccc(N2C(=O)CC(NCCNC(=O)c3ccc(Cl)cc3)C2=O)cc1 (stereo not given)	0.85	102.0	26.9*	4.8
CC1(C)C(C(=O)O)N2C(=O)CC2S1(=O)=O (stereo not given)	-2.4*	105.0	-19.7	-5.3
O=c1ccsn1Cc1ccccc1	-9.15*	97.0	-116.0	92.8*

Source: PubChem BioAssay (ICCB-Longwood Screening Facility, Harvard Medical School)
